The text below walks through data of PubChem BioAssay (NCI).

Test systems include SK-MEL-2 melanoma; EKVX NSCLC; SN12C renal; UO-31 renal; CAKI-1 renal; A498 renal; CCRF-CEM leukemia; MOLT-4 leukemia; SR leukemia; RPMI-8226 leukemia; OVCAR-8 ovarian; OVCAR-5 ovarian; OVCAR-4 ovarian; SK-OV-3 ovarian; IGROV1 ovarian; OVCAR-3 ovarian; NCI/ADR-RES ovarian; TK-10 renal; ACHN renal; HS 578T breast.
Test in all cases: NCI-60 one-dose screen, 48 h (100 = growth as untreated, 0 = no growth, -100 = all killed)
Common to all, as to conditions: 10 µM unless noted

Molecules are shown by their SMILES. This is part of a sample that, as a whole, favours compounds with a hit. Of some 83,000 tested, about 20% had one in any assay.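 The test compound was applied at a single concentration to cells in 96-well plates for 48 hours, and percent growth was recorded.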 Values without a mark were called inactive. Activity calls are given as the source filed them. The calls were made as follows: active = growth percent below 10; inactive = the rest.

`N#C/C(=C\c1ccc2c(c1)OCO2)c1ccccc1`: the growth with SK-MEL-2 melanoma is 76.5%; in the assay on EKVX NSCLC, 80.9%; in the assay with SN12C renal, 89.3%; with UO-31 renal, 76.7%; in the assay with CAKI-1 renal it was 58.9%; in the assay with A498 renal, 62.7%. Moreover, the growth in the assay on CCRF-CEM leukemia was 75.3%; with MOLT-4 leukemia it was 57.8%; in the assay on SR leukemia, 14.2%; with RPMI-8226 leukemia it was 74.8%; in the assay with OVCAR-8 ovarian, 90.1%; with OVCAR-5 ovarian, 79.6%. The growth with OVCAR-4 ovarian was 99.8%; with SK-OV-3 ovarian, 87.3%; in the assay on IGROV1 ovarian it was 62.8%; with OVCAR-3 ovarian, 79.4%; with NCI/ADR-RES ovarian, 47.8%.

Take `OCCNc1ccccc1`: the growth in the assay on SK-MEL-2 melanoma is 103%; with EKVX NSCLC it was 111%; in the assay with UO-31 renal, 90.9%; in the assay on TK-10 renal it was 101%; with ACHN renal, 108%; with CAKI-1 renal, 96.7%. The growth with A498 renal is 99.1%; in the assay on CCRF-CEM leukemia, 105%; in the assay on MOLT-4 leukemia, 101%; in the assay with SR leukemia it was 93.2%; in the assay on RPMI-8226 leukemia, 105%; with OVCAR-8 ovarian, 102%. For the same molecule, the growth in the assay with OVCAR-5 ovarian is 107%; in the assay with OVCAR-4 ovarian, 101%; in the assay on SK-OV-3 ovarian, 105%; in the assay on IGROV1 ovarian, 110%; with OVCAR-3 ovarian, 105%; with HS 578T breast, 101%. Further, the growth in the assay on NCI/ADR-RES ovarian was 100%.

In the case of `OCCOc1ccc(-c2cc(-c3ccccn3)nc(-c3ccccn3)c2)cc1`, the growth in the assay with SK-MEL-2 melanoma was 37.6%; with EKVX NSCLC, 18.5%; in the assay on UO-31 renal, -14.5% (active); with TK-10 renal, 28%; with ACHN renal, 3.04% (active); in the assay on CAKI-1 renal, 3.07% (active). For the same molecule, the growth is 3.02% (active) in the assay on CCRF-CEM leukemia; -6.16% (active) with MOLT-4 leukemia; 5.14% (active) in the assay on SR leukemia; 2.3% (active) in the assay on RPMI-8226 leukemia; -36.4% (active) with OVCAR-5 ovarian; 5.18% (active) in the assay on OVCAR-4 ovarian. For the same molecule, the growth in the assay with SK-OV-3 ovarian was 18.5%; in the assay with IGROV1 ovarian it was -17.6% (active); in the assay with OVCAR-3 ovarian, -32.7% (active); with NCI/ADR-RES ovarian, -57% (active).

`Cc1ccc(S(N)(=O)=O)cc1Cl`: the growth in the assay with SK-MEL-2 melanoma is 103%; in the assay on EKVX NSCLC it was 125%; in the assay on UO-31 renal it was 94.5%; in the assay on TK-10 renal, 107%; in the assay with CAKI-1 renal, 101%; with A498 renal it was 106%. Further, the growth is 102% with CCRF-CEM leukemia; 96.6% in the assay on MOLT-4 leukemia; 103% with RPMI-8226 leukemia; 105% in the assay with OVCAR-8 ovarian; 103% with OVCAR-5 ovarian; 115% in the assay with OVCAR-4 ovarian. The growth was 110% in the assay on SK-OV-3 ovarian; 109% in the assay on IGROV1 ovarian; 115% in the assay on OVCAR-3 ovarian; 117% in the assay with HS 578T breast; 117% in the assay on NCI/ADR-RES ovarian.

For `CC(=O)c1cccc(O)c1`, the growth in the assay with SK-MEL-2 melanoma was 103%; in the assay with SN12C renal it was 107%; in the assay on UO-31 renal, 90.5%; with TK-10 renal, 90%; in the assay with ACHN renal, 103%; in the assay on CAKI-1 renal, 97.9%. The growth with A498 renal was 38.3%; in the assay with CCRF-CEM leukemia it was 106%; in the assay on MOLT-4 leukemia, 95.9%; in the assay with SR leukemia, 90.6%; with RPMI-8226 leukemia, 105%; with OVCAR-8 ovarian it was 103%. Further, the growth was 96.4% with OVCAR-5 ovarian; 93.6% in the assay on OVCAR-4 ovarian; 104% in the assay with SK-OV-3 ovarian; 106% with IGROV1 ovarian; 115% with OVCAR-3 ovarian; 96.5% in the assay on HS 578T breast. Also, the growth in the assay with NCI/ADR-RES ovarian was 100%.

As to `CC(C)(C)[Si](C)(C)OCC1OC(n2cnc3c(N)ncnc32)CC1OS(C)(=O)=O` (stereo not drawn), the growth in the assay with SK-MEL-2 melanoma is 105%; with EKVX NSCLC it was 105%; with UO-31 renal, 86.8%; in the assay on TK-10 renal it was 99.7%; in the assay with ACHN renal it was 114%; with CAKI-1 renal it was 96.2%. Further, the growth is 67.6% in the assay on A498 renal; 101% with CCRF-CEM leukemia; 105% with MOLT-4 leukemia; 107% in the assay on SR leukemia; 103% in the assay with RPMI-8226 leukemia; 98.6% in the assay on OVCAR-8 ovarian. Further, the growth in the assay with OVCAR-4 ovarian was 108%; with SK-OV-3 ovarian, 101%; in the assay on IGROV1 ovarian, 114%; with OVCAR-3 ovarian it was 104%; with HS 578T breast, 89.8%; in the assay with NCI/ADR-RES ovarian, 103%.

Regarding `Cc1cc(Nc2ccc3c(c2)OCO3)c2cc3c(cc2n1)OCO3`, the growth is 22.5% in the assay on SK-MEL-2 melanoma; 44.9% with EKVX NSCLC; 28.5% in the assay with UO-31 renal; 59.7% in the assay with TK-10 renal; 50.9% with ACHN renal; -1.69% (active) in the assay on A498 renal. The growth is -7.98% (active) with CCRF-CEM leukemia; 35.8% with MOLT-4 leukemia; -19.9% (active) with RPMI-8226 leukemia; 25.7% with OVCAR-8 ovarian; 45% in the assay on OVCAR-5 ovarian; 81.4% in the assay on OVCAR-4 ovarian. The growth in the assay on SK-OV-3 ovarian was 16.2%; in the assay on IGROV1 ovarian it was -37.2% (active); in the assay with OVCAR-3 ovarian, -45.1% (active); with HS 578T breast it was -14.2% (active); in the assay on NCI/ADR-RES ovarian, -8.22% (active).

Take `CC(=O)Nc1ccc(C(=O)c2ccc(S(=O)(=O)Nc3ccccc3)cc2)cc1`: the growth was 80.6% in the assay on SK-MEL-2 melanoma; 105% in the assay on EKVX NSCLC; 98.6% with SN12C renal; 85.7% with UO-31 renal; 104% in the assay on ACHN renal; 106% in the assay with CAKI-1 renal. In addition, the growth in the assay with A498 renal is 79.2%; with CCRF-CEM leukemia, 82.8%; with SR leukemia it was 105%; with RPMI-8226 leukemia, 68.1%; in the assay on OVCAR-8 ovarian, 84%; in the assay with OVCAR-4 ovarian it was 95.5%. Besides, the growth with SK-OV-3 ovarian is 104%; with OVCAR-3 ovarian, 105%; in the assay with HS 578T breast, 127%; in the assay on NCI/ADR-RES ovarian, 30.6%.

Turning to `O=S(Cc1ccccc1)/C(=C/NC(=S)Nc1ccccc1)c1ccccc1` (stereo not drawn), the growth with SK-MEL-2 melanoma was 104%; in the assay with EKVX NSCLC it was 102%; with UO-31 renal, 81.7%; in the assay with TK-10 renal, 119%; in the assay on ACHN renal, 97.2%; in the assay on CAKI-1 renal, 94.8%. In addition, the growth is 120% with A498 renal; 102% in the assay on CCRF-CEM leukemia; 103% with MOLT-4 leukemia; 88.4% in the assay with SR leukemia; 103% in the assay with RPMI-8226 leukemia; 107% with OVCAR-8 ovarian. For the same molecule, the growth in the assay on OVCAR-5 ovarian was 99%; in the assay with OVCAR-4 ovarian, 98.3%; with SK-OV-3 ovarian, 91.4%; in the assay with IGROV1 ovarian, 97.6%; with OVCAR-3 ovarian, 105%; in the assay on HS 578T breast, 114%. In addition, the growth in the assay on NCI/ADR-RES ovarian was 98.4%.
